The structures appear in SMILES notation. About 79,000 compounds went through this panel and 15% of them were active in at least one assay; those are over-represented in the sample as a whole. A number with no mark means an inactive call. Active and inactive are the calls of the source. Rule as the data show it: active = growth inhibition above about 70%; inactive = the rest.

A short description of the assay: NCI Yeast Anticancer Drug Screen. Data for the cln2 rad14 strain (AID 165).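 Also: 0% = growth equal to vehicle treated cultures.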 As to conditions: S. cerevisiae cln2 rad14 strain, at 50.0 µM, hits give high values. The procedure, abridged:
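Yeast carrying cln2 and rad14 alterations (cell cycle control and DNA damage repair) were exposed to compounds. Growth inhibition was measured against vehicle-treated controls.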
For `CC1CCC2(OC1)OC1CC3C4CCC5CC(O)CCC5(C)C4CC(=O)OC3(C)C1C2C` (stereo not given), the growth inhibition is -7.35%.

Regarding `O=c1[nH]nc(SCc2ccccc2)c2nncn12`, the growth inhibition was 23.4%.

Regarding `COC(=O)Nc1cccc(-c2nc3ccc(NC(=O)OC)cc3c(=O)n2-c2ccccc2)c1`, the growth inhibition is 8.55%.

Consider `Cn1c(Nc2ccccc2)c([N+](=O)[O-])c(=O)n(C)c1=O`, for which the growth inhibition is -18.2%.

In the case of `COc1ccc2ccc3[nH]c4c(C)cnc(NCCCN(C)C)c4c3c2c1`, the growth inhibition was 18.9%.

For the molecule `O=C(CCc1nnc2s/c(=C\c3ccc(Cl)cc3Cl)c(=O)n12)Nc1cc(Cl)c(Cl)cc1Cl`, the growth inhibition was 20.6%.

In the case of `N#Cc1c2c(c(N3CCCCC3)n3c1nc1ccccc13)CCC2`, the growth inhibition was 8%.

On to `C/C=C(/C)C(=O)O[C@H]1C[C@@H]2[C@@H](O)c3occ(C)c3C[C@]2(C)[C@@H](C)C1`, for which the growth inhibition is 90% (active).

Take `O=c1oc2ccccc2cc1S(=O)(=O)c1ccc(Cl)cc1`: the growth inhibition was -58%.

As to `N#CCN1CCOCCOCCN(CC#N)CCOCCOCC1`, the growth inhibition is 19.7%.

Turning to `O=C(NCc1ccccn1)c1ccccc1`, the growth inhibition was -18.9%.

Consider `Cc1cc(=O)[nH]c(NN2C(Cl)C(=O)C2c2ccc([N+](=O)[O-])cc2)n1` (stereo not given), for which the growth inhibition is 2.7%.

As to `COC(=O)Nc1nc2c(OC)c(OC)c(OC)cc2[nH]1`, the growth inhibition was -17.9%.

Consider `CC(C)OP(=O)(OC(C)C)c1ccc2c(c1)OCCOCCOCCOCCO2`, for which the growth inhibition is 4.2%.

Turning to `CC(C)OP(=O)(OC(C)C)/C(N)=N/Nc1ccc([N+](=O)[O-])cc1`, the growth inhibition is 2.65%.
